Measurements reported in PubChem BioAssay AID720706 (Broad Institute, 2013).
Out of some 350,000 compounds screened, about 5,500 (1.6%) were called active.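 How the source made its calls: active means significant combined selectivity score with lowered wild-type GFP, culture density cut under 30%, mutant RFP and density less affected; inactive means any of these conditions unmet.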 Shown is part of a subset that was picked to be rich in actives.

Experiment: GFP drop in mixed WT/humanized-ribosome E. coli culture – GFP/RFP fluorescence, OD600, single point, bacterial rRNA inhibitor project, primary screen (AID 720706)
Conditions: E. coli WT GFP vs humanized-ribosome RFP mutants, 24 h; GFP signal change (wild-type ribosome): stronger effect = lower value, DMSO median 0, no signal -100; OD600 change: measured here: OD600 growth, DMSO median 0, no signal -100; RFP signal change: measured here: RFP humanized mutant strains, DMSO median 0, no signal -100, concentration not given here

Compound | GFP signal change (wild-type ribosome) | OD600 change [%] | RFP signal change [%]
Cc1ccc(S(=O)(=O)N(C)CC(=O)OCC(=O)N2CC(=O)Nc3ccccc32)cc1 | 2.71% (inactive) | -0.97 | 0.17
O=C(NCc1ccc2c(c1)OCO2)c1c(-c2ccsc2)sc2ccccc12 | -2.63% (inactive) | 5.46 | -0.565
CC1CCN(C(=S)c2ccc(-c3ccc(Cl)cc3Cl)o2)CC1 | -16.5% (inactive) | -16.4 | -6.12
COc1ccc2c3c([nH]c2c1)[C@@H](CO)N(Cc1ccc2c(c1)OCO2)CC31CN(C(=O)Nc2c(C)noc2C)C1 | 0.081% (inactive) | 0.39 | 1.36
CCn1c(NC(=O)c2nn(C)cc2Br)nc2ccccc21 | -17.8% (active) | -7.54 | 6.47
CN(c1ccc(O)cc1)c1nc(-c2cccnc2)cs1 | -12.4% (inactive) | -11.5 | -4.17
CC(CC(=O)O)C(=O)c1ccc(Cl)c([N+](=O)[O-])c1 (stereo unspecified) | 10.7% (inactive) | 9.82 | -3.76
CSCC[C@H](NC(=O)N1CCn2c1nc1ccccc12)C(=O)NCc1ccc2c(c1)OCO2 | -1.83% (inactive) | -3.03 | 3.82
Cc1ccc(CSc2nsc(C)c2C#N)cc1 | -24.5% (active) | -7.04 | -1.18
CCCCNC(=O)C1(O)c2ccccc2NC(=O)N1c1ccc(Cl)cc1 (stereo unspecified) | -25.8% (active) | -20.4 | 0.114
C[C@H](CO)N1C[C@H](C)[C@@H](CN(C)S(C)(=O)=O)Oc2ccc(NC(=O)Nc3ccc4c(c3)OCO4)cc2CC1=O | -0.075% (inactive) | 5.52 | 1.12
CCCn1c(=S)[nH]c2ccc(C(F)(F)F)cc21 | -39% (active) | -18.3 | -4.67
CC(=O)NC(c1ccccc1)c1nc(-c2ccccc2C)cs1 (stereo unspecified) | 6.39% (inactive) | 1.11 | 0.505
COCC(=O)N1CCC2(CC1)CN(Cc1ccccc1Cl)[C@H](CO)c1c2c2ccc(OC)cc2n1C | 5.11% (inactive) | -2.87 | 0.0355
C[C@H]1CCCCO[C@H](CN(C)S(=O)(=O)c2ccc(Cl)cc2)[C@@H](C)CN([C@@H](C)CO)C(=O)c2cc(NC(=O)Nc3ccc4c(c3)OCO4)ccc2O1 | 2.33% (inactive) | 1.85 | -3.19
CC(C)(C)[S@](=O)N1Cc2cc(C(=O)N[C@@H]3CCN(Cc4ccccc4)C3)nc(-c3cccc(-c4ccncc4)c3)c2[C@@H]1CCO | 1.13% (inactive) | 9.43 | -4.39

Compound | GFP signal change (wild-type ribosome) | OD600 change [%] | RFP signal change [%]
Cc1nn(C)c(C)c1S(=O)(=O)N1CCC(CO)(Cc2ccc(Cl)cc2)CC1 | -22% (active) | -16.9 | 0.06
O=C(C1CCCC1)N1CC(=O)N2[C@H](CO)[C@H](c3ccc(Br)cc3)[C@@H]2C1 | -0.977% (inactive) | -0.944 | 0.246
O=C(NCCc1csc(-c2ccccc2)n1)c1ccccc1F | -24.5% (active) | -9.12 | 10.4
C[C@@H]1CCCCO[C@H](CN(C)Cc2ccc(C(=O)Nc3ccccc3N)cc2)[C@H](C)CN([C@H](C)CO)C(=O)c2cc(N(C)C)ccc2O1 | 4.58% (inactive) | 1.72 | 2.24
CCOC(=O)C1=C(c2ccccc2)NC(=S)NC1c1ccc(Cl)cc1 (stereo unspecified) | -8.35% (inactive) | -7.99 | -0.819
O=C(C[C@H]1C[C@H]2c3cc(NC(=O)C4CCOCC4)ccc3O[C@H]2[C@@H](CO)O1)NCCN1CCCCC1 | 5.5% (inactive) | 7.29 | 1.6
CC(C)NC(=O)N(C)C[C@H]1Oc2c(cccc2N(C)C)C(=O)N(C)C[C@H]1C | 3.79% (inactive) | 5.03 | -1.64
COc1ccc2c3c(n(C)c2c1)[C@@H](CO)N(C)CC31CN(S(=O)(=O)c2cccs2)C1 | 0.733% (inactive) | -9.82 | -0.435
CC(O)c1ccc(OCCN(C)c2ccccn2)cc1 (stereo unspecified) | 7.56% (inactive) | 9.08 | -0.281
COCC(=O)N1CC2(C1)CN(C(=O)COC)[C@@H](CO)c1c2c2ccc(OC)cc2n1C | 4.63% (inactive) | 7.89 | 0.659
CC1CC2=C(CC1/C=N/NC(N)=S)C(C)(C)CCC2 (stereo unspecified) | -18.2% (active) | 0.8 | -0.09
N#Cc1cccc(C(=O)NCC2CCN(C(=O)C(=O)c3cc4ccccc4o3)CC2)c1 | -2.59% (inactive) | -1.64 | -0.945
Cn1cccc1C(=O)NNC(=O)COc1ccc(Br)cc1 | -1.7% (inactive) | 4.13 | 0.868
CCN(CC)C(=O)c1nc[nH]c1C(=O)N(C)Cc1ccccc1 | 31.5% (inactive) | 17.4 | 2.93
CC1CN(C(=S)Nc2ccc(Br)cc2Cl)CC(C)O1 (stereo unspecified) | 0.789% (inactive) | 0.865 | -2.8
C[C@H](CO)N1C[C@H](C)[C@H](CN(C)S(C)(=O)=O)Oc2ncc(C3=CCCC3)cc2C1=O | 4.58% (inactive) | 6.67 | -1.55
